# Laboratory results as given in PubChem BioAssay (NCATS).
# Records with an inconclusive call do not appear. Where a call stands in place of a potency, no number is given. Activity calls are given as the source filed them. The call rests on the fitted dose curve; in most records, active means well fitted inhibition curve with a large enough effect; inconclusive means small, poorly fitted or top-dose-only effect; inactive means no such curve, though single readings can be large or run the other way.
# Biological target: Rap guanine nucleotide exchange factor 3 (Homo sapiens) (UniProt O95398)
# Assay: Counterscreen qHTS for antagonist of cAMP-regulated guanine nucleotide exchange factor 3 (EPAC1) (AID 1645888);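 further: fluorescence loss as bound BODIPY-GDP is released from Rap1B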
# Details: Rap1B-BODIPY-GDP nucleotide exchange, fluorescence; series mostly up to 154 µM
# Summary of the method: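 Rap1B–BODIPY-GDP (250 nM) with 50 uM GDP; compounds pin-transferred to 9.74 nM–152 uM final (activator) or from 7.32 nM upwards (inhibitor). Fluorescence Ex/Em 480/540 nm read at 5 and 30 min, then after adding cAMP or buffer, at room temperature.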
# Chain of Rap guanine nucleotide exchange factor 3 (Homo sapiens) (O95398 whole entry, looked up): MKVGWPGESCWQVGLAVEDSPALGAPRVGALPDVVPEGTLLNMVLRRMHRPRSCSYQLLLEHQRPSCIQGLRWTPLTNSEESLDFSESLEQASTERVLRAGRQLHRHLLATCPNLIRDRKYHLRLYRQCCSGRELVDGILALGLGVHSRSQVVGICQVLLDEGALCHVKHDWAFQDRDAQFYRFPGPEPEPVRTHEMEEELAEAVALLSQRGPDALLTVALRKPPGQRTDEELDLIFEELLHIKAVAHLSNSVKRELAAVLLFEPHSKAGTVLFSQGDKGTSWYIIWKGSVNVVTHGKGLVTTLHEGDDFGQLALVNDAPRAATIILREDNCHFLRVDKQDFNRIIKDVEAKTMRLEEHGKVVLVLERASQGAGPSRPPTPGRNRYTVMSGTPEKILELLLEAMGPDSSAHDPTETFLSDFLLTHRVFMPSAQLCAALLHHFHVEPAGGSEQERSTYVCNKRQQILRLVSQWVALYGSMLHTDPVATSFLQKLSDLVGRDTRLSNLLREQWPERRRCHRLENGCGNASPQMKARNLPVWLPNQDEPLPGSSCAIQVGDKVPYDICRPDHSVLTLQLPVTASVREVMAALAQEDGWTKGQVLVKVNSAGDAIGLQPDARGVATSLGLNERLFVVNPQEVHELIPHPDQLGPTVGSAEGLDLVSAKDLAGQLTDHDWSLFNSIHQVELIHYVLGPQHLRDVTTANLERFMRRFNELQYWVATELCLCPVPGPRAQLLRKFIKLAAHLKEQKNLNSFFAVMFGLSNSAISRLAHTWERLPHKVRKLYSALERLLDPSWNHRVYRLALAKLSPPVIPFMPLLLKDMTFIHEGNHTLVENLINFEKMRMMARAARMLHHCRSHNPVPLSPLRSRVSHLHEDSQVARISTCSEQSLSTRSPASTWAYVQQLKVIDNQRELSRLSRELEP
Structure (SMILES),Potency,"activity change, negative = inhibition"
Nc1ccc(Oc2ncccn2)cc1,inactive,
COc1ccc2c(c1)C(CC(C)=O)N(c1ccc(-c3cccnc3)cc1)C(c1ccsc1)=C2 (stereo not given),inactive,
Cc1cc(C)nc(SCC(=O)c2ccc(F)c(C)c2)n1,inactive,
Cc1cc2oc(=O)c(CC(=O)O)c(C)c2c2occ(C(C)(C)C)c12,inactive,
CCCCOc1ccc(NS(=O)(=O)c2ccc(-n3cnnn3)cc2)cc1,inactive,
Cc1ccc(S(=O)(=O)Nc2ccccc2C(=O)Nc2nc(-c3ccc(F)cc3)cs2)cc1,inactive,
Cn1c(N)c(C(=O)COC(=O)C2(c3ccc(Cl)cc3)CCCC2)c(=O)n(C)c1=O,inactive,
CCSc1nc(-c2ccccc2)nc2c1CCCC2,inactive,
CC(=O)OCCNc1cc(N2CCN(C)CC2)c2noc3c2c1C(=O)c1ccccc1-3,inactive,
CC#C[C@@H](CC)c1ccc2ccn(C)c2c1,,-25.8% [at 30.8 µM] (inactive)
CCSc1oc(-c2cccs2)nc1S(=O)(=O)c1ccccc1,inactive,
O=C(Cc1ccccc1)Nn1c(O)c(/C=C2\C=Nc3ccccc32)sc1=S,inactive,
O=c1[nH]nc(CNc2ccc(O)cc2)c2ccccc12,inactive,
O=C(Cc1ccc(F)cc1)Nc1ccccc1Sc1ccccc1,inactive,
CN(Cc1ccnc2ccccc12)C(=O)C1CCC(=O)N(Cc2ccccc2F)C1 (stereo not given),inactive,
CCOC(=O)CC1C(=O)NCCN1C(=O)c1cccc(C(F)(F)F)c1 (stereo not given),inactive,
COc1cc(CN2C(=O)C(C)ON=C2c2cccs2)cc(OC)c1 (stereo not given),inactive,
CC(=O)c1ccc(NC(=O)c2ccc3c(c2)C(=O)N(c2ccccn2)C3=O)cc1,inactive,
CCc1nc2ccccc2c(C(=O)NCc2ccccc2)c1C,inactive,
COc1ccc(Br)cc1CNc1ccc(O)cc1,inactive,

Structure (SMILES),Potency,"activity change, negative = inhibition"
CCC(=O)N1CCc2cc(OC)c(OC)cc2C1COc1ccc(F)cc1 (stereo not given),,-5.57% [at 30.8 µM] (inactive)
O=C1C(O)=CC(=C(c2ccccc2)c2ccccc2)c2ccccc21,inactive,
CN(C)CCNC(=O)c1ccc(-c2cn3c(-c4ccc(Oc5ccccc5)cc4)cnc3cn2)cc1,inactive,
Cc1ccc(-c2nnc(Nc3ccc4c(c3)OCO4)c3ccccc23)cc1S(N)(=O)=O,inactive,
Cc1ccc2oc(=O)c(/C=C(\O)c3ccco3)nc2c1,inactive,
CC(C)NC(=O)c1sc(=S)n2c1[nH]c(=O)c1ccc(C(=O)NCCc3ccc(Cl)cc3)cc12,,-15.1% [at 30.8 µM] (inactive)
Cc1nc2cc(-c3ccsc3-n3c(C)ccc3C)[nH]n2c(=O)c1Cl,inactive,
CCC(=O)NC(c1cccs1)c1cc([N+](=O)[O-])c2cccnc2c1O (stereo not given),inactive,
Cc1cc(C)c2nc(N3C(=O)C(O)=C(C(=O)c4ccco4)C3c3ccc(O)cc3)sc2c1 (stereo not given),inactive,
COc1ccc2cc(/C=C3\SC(=S)NC3=O)c(N3CCOCC3)nc2c1,,3.21% [at 30.8 µM] (inactive)
Cc1cc(Nc2ccccc2)c2c([N+](=O)[O-])ccc(C)c2n1,inactive,
COc1ccccc1CN(C)CC(=O)Nc1ccccc1-c1ccccc1,inactive,
O=S(=O)(O)c1ccc2c(c1)C(C(Cl)(Cl)Cl)OC(C(Cl)(Cl)Cl)O2 (stereo not given),,-10.8% [at 30.8 µM] (inactive)
CCCc1nc2c3ccccc3ccn2c1CC(C)(C)C,inactive,
CCCCN(C(=O)c1ccc2c(c1)OCO2)c1ccccc1,inactive,
NC1=C(Cl)C(=O)c2ccc(S(N)(=O)=O)cc2C1=O,inactive,
COc1ccc(OC)c(C(=O)c2ccc(Cl)cc2)c1,,5.43% [at 30.8 µM] (inactive)
COc1cc(/C=C2\COC/C(=C\c3ccc(O)c(OC)c3)C2=O)ccc1O,inactive,
Cc1cc(C)n(Cc2ccc(C(=O)N/N=C/c3ccc(-c4ccc([N+](=O)[O-])cc4)o3)o2)n1,inactive,
N#Cc1c(C(F)(F)F)cc(-c2ccccc2)nc1SCc1nc(N)nc(N2CCOCC2)n1,inactive,
